PubChem BioAssay AID588477 (NMMLSC, 2011)
The source made the active and inactive calls.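 How the source made its calls: active means valid curve fit with half-effect dose at most 10 µM and total binding change across doses of 30 points or more; inactive means the rest.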

These molecules were tested on Rho wt (assay: inhibitors of Bodipy-GTP binding across eight GTPases, SAR follow-up, selectivity assay for Cdc42 probe extension project, biochemical, round 1 SAR, Mg buffer, multiplex flow cytometry (AID 588477)). Conditions: GST-GTPase beads; series mostly up to 100 µM.

outcome, inactive:
NS(=O)(=O)c1ccc(N2N=C(c3ccccc3)CC2c2ccccc2)cc1 (stereo not drawn)
COc1ccc(C2CC(c3ccccc3)=NN2c2ccc(S(N)(=O)=O)cc2)cc1 (stereo not drawn)
O=C(C#Cc1ccccc1)c1cccc([N+](=O)[O-])c1
